Values joined by “and” are separate entries in the source; they are usually repeats but may differ in a detail not shown here. Equal values may be shown once. Some compounds were tested as several samples or in several runs, with calls that do not always agree. Active and inactive are the calls of the source. Rule for the calls: active = hit-call score of the fitted dose curve at least 0.9, where 1 is the maximum; inactive = score below 0.9.

Read-out in the assay: CYP2C9 (gene 1559)
In words: LTEA_HepaRG_CYP2C9: Life Technologies and Expression Analysis (LTEA) Assay for CYP2C9 using HepaRG (AID 2283484). To be noted: mRNA level, 48 h; actives raise or lower the signal. How it is done:
LTEA_HepaRG is a cell based, multiplexed-readout assay that uses HepaRG, a human liver cell line, with measurements taken at 48 hours after chemical dosing on a 96-well plate.LTEA_HepaRG_CYP2C9 is one of 102 assay component(s) measured in the LTEA HepaRG cell culture assay. It is a marker of NR mediated metabolism.Data from the assay component LTEA_HepaRG_CYP2C9 was analyzed into 1 endpoint. This assay endpoint, LTEA_HepaRG_CYP2C9, was analyzed with bidirectional fitting relative to DMSO as the negative control and baseline of activity. Using a type of inducible reporter, measures of mRNA induction for gain or loss-of-signal activity can be used to understand regulation of transcription factor activity. To generalize the intended target to other relatable targets, this assay endpoint is annotated to the cyp intended target family, where the subfamily is xenobiotic metabolism.
A total of 1060 chemcials from the ToxCast library were tested in eight-point concentration-response experiments. Cell culture and cytotoxicity assays were conducted at Thermo Fisher Scientific's Custom Services facility (Madison, WI). A single lot of human HepaRG cells (Thermo Fisher Scientific, Frederick, MD) was used for the cell culture experiments. 96-well format collagen type I coated plates of human HepaRG cells were prepared using established methods. Briefly, cryopreserved HepaRG cells were thawed, plated at a density of approximately 100,000 cells/well in HepaRG Thaw, Plate, and General Purpose media (HPRG770, Thermo Fisher Scientific), and incubated for 48 hours. 0.5% DMSO was selected as vehicle control to balance the requisite need of DMSO in HepaRG cultures to maintain differentiation (for example, baseline metabolism, proportions of hepatocytes vs. cholangiocytes), while enabling further hepatic receptor pathway activation (for example, PXR and CAR) in response to chemical exposure. 48 hours after plating, the culture medium was replaced with HepaRG Serum-Free Incudtion Media. Cells were exposed to each test chemical in duplicate and maintained in CO2 incubators for another 48 hours. Chemical plates were thawed to room temperature and 200x concentrations of treatment groups were prepared. 8-point conentration-reponse curves were made with the highest exposure at 100 uM, followed by half-log dilutions, all in 0.5% DMSO. Each test plate contained variouse controls, induction positive controls (1mM phenobarbital), cytotoxicity positive controls ([…] aflatoxin B1), vehicle controls (0.5% DMSO), and total lysis controls (0.5% DMSO). Cell morphology images were taken using an Essen IncuCyte FLR automated microscope, with six 96-well plates imaged in about 24 minutes. Images were captured and exported and JPEG files. Spent culture media was transfered to black-well plates for the LDH assay, and remaining media was sorted at -80 C for later use. Cells were treated with RLT buffer and frozen until shipped for gene expression analysis. Total RNA was isolated from the cell suspension in 75 uL of Buffer RLT (Qiagen, Germantown, MD 20874) by Quintiles/Expression Analysis (Durham, NC) using a custom isolation procedure. Total RNA from each plate well was transferred to a preamplification plate. Fluidigm's 96.96 Dynamic ArrayTM (Fluidigm, Amsterdam, the Netherlands) technology was used for gene expression analyses by quantitative reverse transcription polymerase chain reaction (qRT-PCR, performed by Quintiles/Expression Analysis, Durham, NC)89. Standard TaqManTM Assays (Applied Biosystems/ThermoFisher Scientific, Foster City, CA) were used to assess the expression of 93 genes selected based on their selectivity and sensitivity to important hepatic receptors known to be modulated by environmental chemicals; importance in human hepatocyte functionality; and hepatotoxicity. […]
As for `CCOC(=O)C(C)Oc1ccc(Oc2cnc3cc(Cl)ccc3n2)cc1` (stereo not given), the result was inactive.
`CSC(=O)c1cccc2nnsc12`: the compound was called inactive.
On the same count and under the same terms, to `CCN(Cc1c(F)cccc1Cl)c1c([N+](=O)[O-])cc(C(F)(F)F)cc1[N+](=O)[O-]` belongs “inactive”; to `COC(=O)c1ccc(I)cc1S(=O)(=O)NC(=O)Nc1nc(C)nc(OC)n1`, “inactive”.
As usually defined, the AC50 is the concentration at which the activity in the assay is half-maximal. Turning to `O=C(Nc1ccc([N+](=O)[O-])cc1Cl)c1cc(Cl)ccc1O`, the half-maximal activity concentration (AC50) is 3.21 µM (active).
On to `CC(C)(C)[C@@H](O)[C@@H](Cc1ccc(Cl)cc1)n1cncn1`, for which the call was inactive.
For the compound `S=C([S-])NCCNC(=S)[S-].[Mn+2]`, the AC50 is 2.23 µM (active).
Take `CC1(C)C(C=C(Cl)Cl)C1C(=O)OCc1cccc(Oc2ccccc2)c1` (stereo not given): the outcome was inactive.
Regarding `COC(=O)c1ccccc1C(=O)O`, the outcome was inactive.
On the same count and under the same terms, to `OB(O)O` belongs “inactive”.
On to `CCCCC(CC)CN1C(=O)C2C3C=CC(C3)C2C1=O` (stereo not given), for which the concentration at half-maximal activity (AC50) was 82.6 µM (active).
For `CCOC(=O)COc1cc(-n2ncc(C(F)(F)F)c(C)c2=O)c(F)cc1Cl`, the outcome was inactive.
`C#CCOC(=O)[C@@H](C)Oc1ccc(Oc2ncc(Cl)cc2F)cc1`: the call was inactive.
Same read-out and setting: then `CCCOC(=O)c1ccc(C(=O)OCCC)nc1`, with “inactive”.
Take `N#CSCSc1nc2ccccc2s1`: the AC50 is 75.3 µM (active).
Still for that read-out and setting: then `CCOC(=O)C(C)Oc1ccc(Oc2nc3ccc(Cl)cc3o2)cc1` (stereo not given), with 19.6 µM (active).
For `CCCCC(CC)COC(=O)c1ccccc1C(=O)O` (stereo not given), the compound was classed as inactive.
On to `CC(C)(c1ccc(O)cc1)c1ccc(O)cc1`, for which the concentration at half-maximal activity (AC50) was 9.92 µM (active) and the result was inactive.
Turning to `Cc1nn(C)c(Oc2ccccc2)c1C=NOCc1ccc(C(=O)OC(C)(C)C)cc1`, the AC50 is 20.1 µM (active).
With `C#C[C@]1(O)CC[C@H]2[C@@H]3CCC4=CC(=O)CC[C@@H]4[C@H]3CC[C@@]21CC`, the call was inactive.
Still for that read-out and setting: then `COc1c(Cl)ccc(Cl)c1C(=O)O`, with “inactive”; and `CN(C)C(=O)Nc1ccc(Cl)c(Cl)c1`, with “inactive”; and `CCOC(=O)c1ccc(O)cc1`, with “inactive”.
As to `CCCCCOC(=O)COc1cc(N2C(=O)C3=C(CCCC3)C2=O)c(F)cc1Cl`, the compound was classed as inactive.
For the compound `c1ccc2[nH]c(-c3cscn3)nc2c1`, the outcome was inactive.
On the same count and under the same terms, to `CCCOC(=O)NCCCN(C)C` belongs “inactive”; to `CCNc1nc(N)nc(Cl)n1`, “inactive”.
As to `S=C(S)NCCNC(=S)S.[Mn+2].[S-]C([S-])=NCCN=C([S-])[S-].[Zn+2]`, the half-maximal activity concentration (AC50) was 823 nM (active) and 816 nM (active) and 891 nM (active).
With `CCSC(=O)N(CC(C)C)CC(C)C`, the outcome was inactive.
Consider `Oc1ccc(C(c2ccc(O)cc2)C(Cl)(Cl)Cl)cc1`, for which the AC50 is 93.1 µM (active).
Turning to `CCCN(CCC)c1c([N+](=O)[O-])cc(C(F)(F)F)c(N)c1[N+](=O)[O-]`, the compound was classed as inactive.
With `CC(C)CCCCCCc1ccc(O)cc1`, the result was inactive.
`C=CCOC(Cn1ccnc1)c1ccc(Cl)cc1Cl` (stereo not given): the AC50 was 33.1 µM (active).
With `O=C(O)c1ccccc1`, the compound was classed as inactive.
Same read-out and setting: to `O=C(c1ccc(O)cc1O)c1ccc(O)cc1O` belongs “inactive”.
For `O=C(c1ccccc1)C1CCCCC1`, the outcome was inactive.
Consider `C[C@]12CC[C@@H]3c4ccc(O)cc4C[C@@H](CCCCCCCCCS(=O)CCCC(F)(F)C(F)(F)F)[C@H]3[C@@H]1CC[C@@H]2O` (stereo not given in full), for which the concentration at half-maximal activity (AC50) is 28.7 µM (active).
The same measure, in the same setting: then `CCOC(=O)NCCOc1ccc(Oc2ccccc2)cc1`, with 80 µM (active).
Regarding `CCCN(CCC)C(=O)SCC`, the compound was called inactive.

The record behind these values is PubChem BioAssay (EPA / NIEHS).
